Laboratory results from the supplement of paper PMC13380429.

Assays:
[1] = test system: Vero E6 infected with SARS-CoV-2; experiment: morphology score (similarity to uninfected cells); higher = more like uninfected cells; settings: 24 h
[2] = test system: Vero E6 infected with SARS-CoV-2; experiment: SARS-CoV-2 infection rate relative to infected DMSO; higher = more infection, active = 60 or less; settings: 24 h

| Compound | morphology score [1] | SARS-CoV-2 infection rate [2] |
| --- | --- | --- |
| C[S+](CC[C@H](N)C(=O)O)C[C@H]1O[C@@H](n2cnc3c(N)ncnc32)[C@H](O)[C@@H]1O (stereo not given in full) [ademetionine] (10 µM) | 0.0625 | 96.5% (inactive) |
| CCCCCCCCCCCC(=O)N(CCO)CCO [lauric-diethanolamide] (10 µM) | -0.121 | 108% (inactive) |
| COc1ccc(CCNCC(O)COc2cccc(C)c2)cc1OC (stereo not given) [bevantolol] (10 µM) | -0.027 | 110% (inactive) |
| O=C1c2ccccc2-c2c(NCCc3ccccc3)c(=O)[nH]c3cccc1c23 (10 µM) | -0.00844 | 112% (inactive) |
| CSc1ccc(C(=O)N[C@@H]2CCCC[C@@H]2NC(=O)CNC(=O)c2cc(C(F)(F)F)ccc2NC(=O)NC(C)C)cc1 (10 µM) | 0.07 | 93.5% (inactive) |
| CCCCOC(=O)c1ccc(N)cc1 [butamben] (10 µM) | 0.102 | 108% (inactive) |
| CC[C@H](CO)Nc1nc(NCc2ccccc2)c2ncn(C(C)C)c2n1 [roscovitine] (10 µM) | -0.0602 | 96% (inactive) |
| Cn1cnc(N)c2ncnc1-2 [3-methyladenine] (10 µM) | 0.258 | 93% (inactive) |
| c1ccc(-c2nn3c(c2-c2ccnc4cc(OCCN5CCOCC5)ccc24)CCC3)nc1 (10 µM) | 0.686 | 80% (inactive) |
| O=C(NC1(c2ccccc2)CC1)c1c(CN2CCC(N3CCCCC3)CC2)c(-c2cccc(C(F)(F)F)c2)nc2cc(Br)ccc12 (0.833333 µM) | -0.235 | 112% (inactive) |
| CC1=C(CC(=O)O)c2cc(F)ccc2/C1=C\c1ccc([S+](C)[O-])cc1 (stereo not given) [sulindac] (10 µM) | 0.0804 | 104% (inactive) |
| CCn1nc(C2CCN(C(=O)CCO)CC2)nc1-c1cnc(N)c(-c2nnc(C(C)(C)C)o2)n1 (0.833333 µM) | 0.199 | 94% (inactive) |
| COc1c(C)cnc(Cn2cnc3c(Cl)nc(N)nc32)c1C (10 µM) | 0.256 | 98.5% (inactive) |
| O=c1[nH]cnc2c([C@@H]3N[C@H](CO)[C@@H](O)[C@H]3O)c[nH]c12 [forodesine] (10 µM) | 0.155 | 103% (inactive) |
| NS(=O)(=O)OC[C@@H]1C[C@@H](n2ccc3c(N[C@H]4CCc5ccccc54)ncnc32)C[C@@H]1O [pevonedistat] (0.833333 µM) | -0.404 | 110% (inactive) |
| Cn1c(=O)c2c(ncn2CC(=O)Nc2ccc(-c3ccccc3)nn2)n(C)c1=O (10 µM) | 0.382 | 80.5% (inactive) |
| CN(C)CCCN1c2ccccc2CCc2ccccc21 [imipramine] (10 µM) | -0.0385 | 92.5% (inactive) |
| CC(C)(C)C(=O)OCC(=O)[C@H]1CC[C@H]2[C@@H]3CCC4=CC(=O)CC[C@]4(C)[C@H]3CC[C@]12C [desoxycorticosterone-pivalate] (10 µM) | 0.123 | 106% (inactive) |
| O=C(O)c1ccc(-c2c[nH]c3ncc(-c4ccccc4)cc23)cc1C1CCCC1 (10 µM) | 0.309 | 89.5% (inactive) |
| N[C@H](C(=O)O)[C@H](O)c1ccc(O)c(O)c1 [droxidopa] (10 µM) | -0.0971 | 122% (inactive) |

| Compound | morphology score [1] | SARS-CoV-2 infection rate [2] |
| --- | --- | --- |
| Nc1nc(=O)n([C@H]2C[C@H](O)[C@@H](CO)O2)cc1F [fdcyd] (10 µM) | -0.201 | 97.5% (inactive) |
| CSCC[C@H](NC(=O)[C@H](CC(C)C)NC(=O)[C@@H](Cc1c[nH]c2ccccc12)NC(=O)[C@H](Cc1ccccc1)N(C)C(=O)[C@@H](Cc1c[nH]c2ccccc12)NC(=O)[C@@H](N)CCCNC(=N)N)C(N)=O [antagonist-g] (10 µM) | -0.124 | 114% (inactive) |
| CC(=O)O[C@@H]1C[C@H]2C(C)(C)C(=O)C=C[C@]2(C)[C@H]2CC[C@@]3(C)[C@H](c4ccoc4)OC(=O)[C@H]4O[C@]43[C@@]21C [gedunin] (10 µM) | 0.145 | 106% (inactive) |
| Cc1ccccc1N1CCN(S(=O)(=O)C[C@]23CC[C@H](C[C@@H]2NC(=O)[C@@H](N)CCS(C)(=O)=O)C3(C)C)CC1 (10 µM) | 0.049 | 95% (inactive) |
| CC(C)(C)NCC(O)COc1cccc2c1CCC(=O)N2 (stereo not given) [carteolol] (10 µM) | 0.111 | 96.5% (inactive) |
| Cc1nc(C)c(Cl)c(O)c1Cl [clopidol] (10 µM) | -0.0297 | 108% (inactive) |
| Cc1cccc(C)c1NC(=O)[C@@H](C)N [tocainide] (10 µM) | -0.0832 | 109% (inactive) |
| Cc1cccc(C)c1OCC(=O)N[C@@H](Cc1ccccc1)[C@@H](O)C[C@H](Cc1ccccc1)NC(=O)[C@H](C(C)C)N1CCCNC1=O [Lopinavir] (10 µM) | 0.184 | 82% (inactive) |
| CC(C)(C)c1ccc(-c2nc3ccccc3[nH]2)cc1 (10 µM) | 0.557 | 64% (inactive) |
| Cc1c(-c2ccc(-c3ccccc3F)cc2)nc2ccc(F)cc2c1C(=O)O [brequinar] (10 µM) | 0.115 | 95% (inactive) |
| CC(C(=O)O)c1ccc2c(c1)Cc1ccccc1-2 (stereo not given) [cicloprofen] (10 µM) | -0.0564 | 100% (inactive) |
| O=C(O)C(O)C(O)C(=O)O (stereo not given) [tartaric-acid] (10 µM) | -0.0312 | 103% (inactive) |
| c1ccc2c(CCNc3ccc(Nc4ccncc4)cc3)c[nH]c2c1 [serdemetan] (10 µM) | 0.933 | 37.5% (active) |
| O=C(O)CC(S)C(=O)O (stereo not given) [mercaptosuccinic-acid] (10 µM) | -0.089 | 108% (inactive) |
| NC(=O)c1cccc(-c2cccc(OC(=O)NC3CCCCC3)c2)c1 (10 µM) | 0.00303 | 104% (inactive) |
| C[C@@H]1CC[C@@]2(OC1)O[C@H]1C[C@H]3[C@@H]4CC=C5C[C@@H](O)CC[C@]5(C)[C@H]4CC[C@]3(C)[C@H]1[C@@H]2C [diosgenin] (10 µM) | 0.114 | 106% (inactive) |
| Cc1nc(=O)c2cc(CN(C)c3ccc(C(=O)N[C@@H](CCC(=O)O)C(=O)O)s3)ccc2[nH]1 [raltitrexed] (0.833333 µM) | -0.207 | 104% (inactive) |
| CC[N+](CC)(CC)CCOc1cccc(OCC[N+](CC)(CC)CC)c1OCC[N+](CC)(CC)CC [gallamine-triethiodide] (10 µM) | -0.128 | 112% (inactive) |
| NC(N)=O [urea] (10 µM) | -0.168 | 114% (inactive) |
| CC1(C)CC(Oc2ccc(-c3ccc(-c4cn[nH]c4)cc3O)nn2)CC(C)(C)N1 (10 µM) | -0.373 | 120% (inactive) |

| Compound | morphology score [1] | SARS-CoV-2 infection rate [2] |
| --- | --- | --- |
| CCN(CC)CCO[C@H]1CC[C@@]2(C)C(=CC[C@@H]3[C@@H]2CC[C@]2(C)C(=O)CC[C@@H]32)C1 (0.833333 µM) | 0.234 | 84% (inactive) |
| CCCCCCCCCCCCCCCC(=O)OC(C)C [isopropyl-palmitate] (10 µM) | 0.286 | 77% (inactive) |
| CN1C[C@@H]2CN(c3ccc(-c4ccccc4)nn3)C[C@@H]2C1 (10 µM) | 0.149 | 91% (inactive) |
| Cc1cc(=O)n(-c2ccccc2)[nH]1 [N-demethylantipyrine] (10 µM) | 0.121 | 101% (inactive) |
| COc1cc([C@@H]2c3cc4c(cc3[C@@H](O[C@@H]3O[C@@H]5CO[C@@H](C)O[C@H]5[C@H](O)[C@H]3O)[C@H]3COC(=O)[C@H]23)OCO4)cc(OC)c1OP(=O)(O)O [etoposide-phosphate] (10 µM) | 0.101 | 94.5% (inactive) |
| NS(=O)(=O)c1cc(-c2nnn[nH]2)c(NCc2cccs2)cc1Cl [azosemide] (10 µM) | 0.286 | 98.5% (inactive) |
| CC(C)=CCC/C(C)=C/CC/C(C)=C/CSc1ccccc1C(=O)O [salirasib] (10 µM) | 0.161 | 89% (inactive) |
| N#CC1(c2ccc(NC(=O)c3cccnc3NCc3ccncc3)cc2)CCCC1 [apatinib] (10 µM) | 0.31 | 107% (inactive) |
| CC1(N)CCN(c2cnc(-c3cccc(Cl)c3Cl)c(N)n2)CC1 (0.833333 µM) | 0.0281 | 112% (inactive) |
| N[C@@H](C(=O)O)c1ccc(C(=O)O)c(O)c1 (racemic) [4-carboxy-3-hydroxyphenylglycine-(RS)] (10 µM) | 0.126 | 101% (inactive) |
| CC[C@@H](C(N)=O)N1CCCC1=O [levetiracetam] (10 µM) | 0.0141 | 109% (inactive) |
| CC(C)OC(=O)CNC(=O)[C@H](CS)NC(=O)CC[C@H](N)C(=O)O [glutathione-monoisopropyl-ester] (10 µM) | 0.0539 | 101% (inactive) |
| CCc1cc(Cl)c(OC)c(C(=O)NC[C@@H]2CCCN2CC)c1O [eticlopride] (10 µM) | 0.426 | 63.5% (inactive) |
| N=C(N)NC(=O)c1nc(Cl)c(N)nc1N [amiloride] (10 µM) | 0.1 | 98% (inactive) |
| COc1ccc(NS(=O)(=O)c2ccc(/N=N/c3ccc(O)c(C(=O)O)c3)cc2)nn1 [salazodine] (10 µM) | 0.0596 | 113% (inactive) |
| CCOc1cccc(NC(=O)c2ccc(N3CCCC3)c(C(F)(F)F)c2)c1 (10 µM) | 0.0793 | 102% (inactive) |
| CC1(C)N=C(N)N=C(N)N1OCCCOc1cc(Cl)c(Cl)cc1Cl (10 µM) | 0.205 | 89.5% (inactive) |
| c1ccc(CCNc2nc(-c3ccccc3)cs2)cc1 [fanetizole] (10 µM) | -0.0158 | 99.5% (inactive) |
| CCC[C@H]1C(=O)N2C(N(C)C)=Nc3ccc(C)cc3N2C1=O [azapropazone] (10 µM) | 0.165 | 94% (inactive) |
| Cc1[nH]c2ccccc2c1CCNCc1ccc(/C=C/C(=O)NO)cc1 [panobinostat] (0.833333 µM) | -0.0995 | 105% (inactive) |
